From PubChem
Pf growth 48h: inhibits P. falciparum growth in the first generation, 48 h. AID 504832. 310,000 tested, 5.9% active. P. falciparum luciferase growth in erythrocytes, 48 h. Potency, µM (top dose mostly 28.7 µM), actives largely listed as inhibitors
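First compound was added to culture medium, then infected red cells at 0.1% parasitemia and 2% hematocrit (final). After incubation at 37 C under 5% CO2, luciferase detection reagent was dispensed and light output recorded.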
Shiga inhibitor: inhibitors of Shiga toxin in Vero cells. Vero cells, Shiga toxin protein synthesis inhibition reporter. inhibition, % at 38.7 µM. 290,000 tested, 9.2% active. AID 2315; in the data active means inhibition mostly above about 28%, no sharp cut-off; inactive means mostly below about 43%
HCMV antiviral: human cytomegalovirus inhibition. HFF cells, HCMV-luciferase reporter, 72 h; hits give low values. activity change, negative = inhibition, % at 57.5 µM. 410,000 tested, 4.5% active. AID 1259415; in the data active means activity change below about -60%; inconclusive means no clear call, values can overlap the other calls; inactive means above about -39%
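Screen run at 2 compound doses on HFFs infected with reporter HCMV, MOI 1 PFU/cell. Luciferase activity from cell lysates at 72 h post infection gave inhibition relative to buffer-only and Salinomycin wells.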
Pf growth 96h: inhibits malaria parasite growth, 96 h | P. falciparum luciferase reporter growth, 96 h | Potency, µM (doses to about 28.7 µM), hits mostly inhibitors | 320,000 tested, 6.9% active | AID 504834
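Readout is luminescence from an integrated firefly luciferase in P. falciparum. Red cells, 2% hematocrit and 0.05% parasitemia final, were cultured with compound through two parasite generations (96 hours) at 37 C, 5% CO2.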
CHX counter: affects cycloheximide protein synthesis inhibition readout, counter-screen | cell reporter, cycloheximide protein synthesis inhibition counterscreen | max response, % | 300,000 tested, 12% active | AID 2314; in the data active means max response mostly above about 13%, no sharp cut-off; inactive means mostly below about 14%; further: read at 38.3 µM for the half of the compounds with a filed dose
A number is an active result. Most compounds without a hit are left out; they make up all but 20% or so of the library. Unless noted, the call rests on the fitted dose curve; in most records, active means well fitted inhibition curve with a large enough effect; inconclusive means small, poorly fitted or top-dose-only effect, or another doubt; inactive means no such curve, though single readings can be large or run the other way.

How did Cc1nn(C)cc1CNC(=O)c1ccc(F)cc1 do in these assays?
Pf growth 48h: inactive; Shiga inhibitor: inactive; HCMV antiviral: inactive; Pf growth 96h: inactive; CHX counter: inactive

How did Cc1ccc(CSc2n[nH]c(N)n2)cc1 do in these assays?
Pf growth 48h: inactive; Shiga inhibitor: inactive; HCMV antiviral: inactive; Pf growth 96h: inactive; CHX counter: 22

How did O=C(CNC(=S)N(Cc1ccccc1)Cc1cccnc1)NC1CCCCC1 do in these assays?
Pf growth 48h: inconclusive; Shiga inhibitor: inactive; HCMV antiviral: inactive; Pf growth 96h: 9.3µM; CHX counter: inactive

Results for CN(C(=S)NC(=O)c1ccccc1Br)C1CCCCC1 ?
Pf growth 48h: inactive; Shiga inhibitor: inactive; HCMV antiviral: inactive; Pf growth 96h: 4.7µM; CHX counter: inactive

How did COc1ccc(C(=O)O/N=C/c2c(C(F)(F)F)nn(C)c2SCc2ccccc2Cl)cc1 do in these assays?
Pf growth 48h: inactive; Shiga inhibitor: inactive; HCMV antiviral: -82; Pf growth 96h: inactive; CHX counter: inactive

What do the screens show for `Cc1ccc(S(=O)(=O)NC(=O)c2ccc(-c3ccc(C)c4ccccc34)o2)cc1`?
Pf growth 48h: inactive; Shiga inhibitor: inactive; HCMV antiviral: inactive; Pf growth 96h: inactive; CHX counter: inactive

Results for Cc1[nH]c2ccc(C(=O)NCCc3ccccc3Cl)cc2c1C ?
HCMV antiviral: inactive

Results for CCN(Cc1nc2ccccc2c(=O)[nH]1)C(=O)COc1ccccc1Cc1ccccc1 ?
Pf growth 48h: inconclusive; HCMV antiviral: inactive; Pf growth 96h: 8.3µM

How did CCCCCc1nnc(NC(=O)OCCC)s1 do in these assays?
Pf growth 48h: inactive; Shiga inhibitor: inactive; HCMV antiviral: inactive; CHX counter: 13.5

How did O=c1c2ccccc2nnn1CSc1nnc2sc3ccccc3n12 do in these assays?
Pf growth 48h: inactive; Shiga inhibitor: 79; Pf growth 96h: inactive; CHX counter: 38

How did CCCC[C@@H](CNC)NC[C@H](NCCCCC1CCCCC1)C(C)C do in these assays?
Pf growth 48h: inconclusive; Shiga inhibitor: inactive; HCMV antiviral: -99; Pf growth 96h: 1.7µM; CHX counter: inactive

Results for CCn1cc(C(=O)NC(C)C)c(=O)c2cc(F)c(N3CCN(C(=O)c4ccco4)CC3)cc21 ?
Pf growth 48h: 5.22µM; Shiga inhibitor: inactive; HCMV antiviral: inactive; Pf growth 96h: 5.86µM; CHX counter: inactive

Results for COc1ccc(C2CC(c3cccs3)=NN2C(=O)CSC2=NN3CCCC(=O)N=C3S2)cc1 (centres undefined) ?
Pf growth 48h: 10µM; Shiga inhibitor: inactive; HCMV antiviral: inactive; Pf growth 96h: 2.6µM; CHX counter: inactive

How did COc1ccccc1/C=C/C=N/n1c(-c2cc(C)[nH]n2)n[nH]c1=S do in these assays?
Pf growth 48h: inactive; Shiga inhibitor: inactive; HCMV antiviral: inconclusive; Pf growth 96h: inactive; CHX counter: inactive

Results for CCc1cccc(NC(=O)c2cc3c(=O)oc4ccc(C)cc4c3s2)c1 ?
HCMV antiviral: inactive

How did Cc1nnc(Nc2ccccn2)c2ccccc12 do in these assays?
Pf growth 48h: inactive; Shiga inhibitor: inactive; HCMV antiviral: -60.2; CHX counter: inactive

How did COc1ccc(-n2ncc(C(=O)NC3CC3)c2C2CCN(C(=O)OC(C)(C)C)CC2)cc1 do in these assays?
Pf growth 48h: inconclusive; Shiga inhibitor: inactive; HCMV antiviral: inactive; Pf growth 96h: inactive; CHX counter: inactive

Results for CCNC(=O)N1C(=O)C2(OCCO2)c2ccccc21 ?
Pf growth 48h: inactive; Shiga inhibitor: inactive; HCMV antiviral: inactive; CHX counter: inactive

Results for O=C(Nc1c2c(nn1-c1ccc(Cl)cc1)CS(=O)(=O)C2)c1cccc(F)c1 ?
HCMV antiviral: inactive

What do the screens show for `Cc1ccc2c(c1)N(CC(=O)c1cccc(Cl)c1)C(=O)C(C)O2` (centres undefined)?
Pf growth 48h: inconclusive; Shiga inhibitor: inactive; HCMV antiviral: inactive; Pf growth 96h: 4.15µM; CHX counter: inactive

Results for O=C(COC(=O)CC1CCCC1)Nc1cccc(F)c1 ?
Pf growth 48h: inactive; HCMV antiviral: inactive; Pf growth 96h: inactive

Results for COc1ccc(N2CCN(C(=O)c3cccnc3SCc3cccc(Br)c3)CC2)cc1 ?
Pf growth 48h: inconclusive; Shiga inhibitor: inactive; HCMV antiviral: inactive; Pf growth 96h: inactive; CHX counter: inactive

What do the screens show for `CCOC(=O)Cc1csc(NC(=O)/C=C\c2ccccc2Cl)n1`?
Pf growth 48h: inactive; Shiga inhibitor: 53; HCMV antiviral: inactive; Pf growth 96h: inactive; CHX counter: 23

Results for CC1CCCN(C(=O)CSc2nnc3ccccn23)C1 (centres undefined) ?
Pf growth 48h: inactive; HCMV antiviral: inactive; Pf growth 96h: inactive

Results for CC1Oc2ccccc2C(=O)N(CC(=O)c2ccc3c(c2)OCCO3)C1=O (centres undefined) ?
Pf growth 48h: inactive; Shiga inhibitor: 71.9; HCMV antiviral: inactive; Pf growth 96h: inactive; CHX counter: 30.4

Results for Cc1cccc(OCCCn2c(=O)sc3ccccc32)c1 ?
Pf growth 48h: inactive; Shiga inhibitor: 60; HCMV antiviral: inactive; Pf growth 96h: inactive; CHX counter: 44

Results for O=C(O)c1ccnc(SCC(=O)c2ccccc2)c1 ?
Pf growth 48h: inactive; Shiga inhibitor: inactive; HCMV antiviral: inactive; Pf growth 96h: inactive; CHX counter: inactive

How did O=S(=O)(c1ccccc1)c1nnn2c1nc(N1CCN(c3ccccc3)CC1)c1cc(Cl)ccc12 do in these assays?
HCMV antiviral: inactive

Results for O=C(COCc1cc(-c2cccs2)on1)Nc1ccc(OC(F)(F)F)cc1 ?
HCMV antiviral: inactive

What do the screens show for `Cc1c(C)c(C)c(CO/N=C/c2cccs2)c(C)c1C`?
Pf growth 48h: inactive; Shiga inhibitor: inactive; HCMV antiviral: inactive; Pf growth 96h: inconclusive; CHX counter: inactive

What do the screens show for `O=C(Nc1cccc2cccnc12)OC(Cl)(Cl)Cl`?
Shiga inhibitor: inactive; CHX counter: 22

What do the screens show for `Cc1cc2cc(CNC(=O)c3ccc4c(c3)OCO4)ccc2[nH]1`?
Pf growth 48h: inactive; Shiga inhibitor: inactive; HCMV antiviral: inactive; Pf growth 96h: inactive; CHX counter: 19.8

How did CC(C)=C(NC(=O)c1ccccc1)C(=O)Nc1cccc(C(=O)O)c1 do in these assays?
Pf growth 48h: inactive; Shiga inhibitor: inactive; HCMV antiviral: inactive; Pf growth 96h: inactive; CHX counter: inactive

Results for CCOC(=O)c1c(-c2ccc(C)o2)csc1NC(=O)CN1CCOCC1 ?
Shiga inhibitor: inactive; HCMV antiviral: inactive; Pf growth 96h: inconclusive; CHX counter: inactive

How did Cc1ccc(N=Nc2c(O)[nH]c3ccc(F)cc23)cc1 do in these assays?
Pf growth 48h: inactive; Shiga inhibitor: 67.4; HCMV antiviral: inactive; Pf growth 96h: inactive; CHX counter: 50.5

How did COc1ccc(C(=O)N2CCN(c3ccc([N+](=O)[O-])c(-n4nc(C)cc4C)c3)CC2)cc1 do in these assays?
Pf growth 48h: inactive; Shiga inhibitor: inactive; HCMV antiviral: inactive; Pf growth 96h: inactive; CHX counter: inactive
